Test systems include PIK3C2G; PIK3CA; PIK3CB; PIK3CD; PIK3CG; PIKFYVE; PIM1; PIM2; PIM3.
Common to all, as to details: concentration: 1 μM, replicates: in singlicate; n = 1
For the next assay, the system named is T1, PIK4CB.
T1 construct: gene PI4KB

Structures are written as SMILES.
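Further: KINOMEscan kinase panel screen.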

As for `Nc1ncnc2c1nc(-c1ccccc1)n2-c1ccccc1` [SKF-97293], the “%Inh” value worked out at 6% with PIK3C2G; 16% with PIK3CA; 27% with PIK3CB; 17% in the assay on PIK3CD; 13% with PIK3CG; 29% in the assay with PIK4CB. The “%Inh” value in the assay on PIKFYVE came out at 20%; with PIM1, 39%; in the assay with PIM2, 0%; in the assay with PIM3, 24%.
On to `O=C(O)C(F)(F)F.O=C(O)C(F)(F)F.O=c1[nH]ccc2nc(N[C@@H]3CCCNC3)nc(Nc3ccc(S(=O)(=O)N4CCOCC4)cc3)c12` [GSK2177277], for which the “%Inh” value in the assay on PIK3C2G was 0%; with PIK3CA, 0%; in the assay with PIK3CB it was 0%; in the assay with PIK3CD it was 0%; in the assay with PIK3CG, 80%; in the assay on PIK4CB, 59%. The “%Inh” value in the assay on PIKFYVE came to 69%; with PIM1, 97.5%; in the assay with PIM2, 98.8%; with PIM3, 99.8%.
As to `O=C(Nc1cccc(-c2nn3ccccc3c2-c2ccnc(Nc3cccc(F)c3)n2)c1)c1c(F)ccc(F)c1Cl` [GSK357952], the “%Inh” value in the assay with PIK3C2G was found to be 21%; in the assay on PIK3CA, 0%; in the assay with PIK3CB, 0%; in the assay on PIK3CD, 0%; in the assay on PIK3CG it was 0%; in the assay on PIK4CB it was 24%. Moreover, the “%Inh” value in the assay with PIKFYVE was 0%; in the assay with PIM1, 10%; with PIM2, 0%; in the assay with PIM3, 0%.
For the molecule `Cc1occc1-c1ncc(OC[C@@H](N)Cc2c[nH]c3ccccc23)cc1-c1ccc2[nH]nc(C)c2c1.O=C(O)C(F)(F)F` [GSK682037], the “%Inh” value with PIK3C2G, with PIK3CA, with PIK3CB, in the assay on PIK3CD, with PIK3CG and in the assay with PIK4CB was 0% in each case. Moreover, the “%Inh” value with PIKFYVE is 0%; in the assay on PIM1 it was 39%; with PIM2, 97.4%; in the assay on PIM3, 64%.
In the case of `CCc1ccc(-c2ccc3c(c2)-c2c(cnn2C)S(=O)(=O)N3C)cc1`, the “%Inh” value in the assay with PIK3C2G worked out at 0%; in the assay with PIK3CA it was 5%; in the assay with PIK3CB, 0%; in the assay with PIK3CD it was 0%; in the assay on PIK3CG, 2%; in the assay on PIK4CB, 12%. For the same molecule, the “%Inh” value with PIKFYVE is listed as 53%; in the assay on PIM1, 1%; in the assay with PIM2, 0%; with PIM3, 0%.
In the case of `COc1ccc(-c2coc3ccc(-c4nnc(SCc5ccc(OC)c(C(F)(F)F)c5)o4)cc23)cc1`, the “%Inh” value in the assay on PIK3C2G worked out at 13%; with PIK3CA it was 0%; with PIK3CB, 27%; with PIK3CD it was 11%; in the assay with PIK3CG it was 0%; with PIK4CB, 0%. Further, the “%Inh” value in the assay on PIKFYVE stood at 0%; in the assay with PIM1, 0%; in the assay with PIM2 it was 18%; in the assay on PIM3, 4%.
In the case of `CC(=O)Nc1nc2cnc(Nc3cc(NC(=O)c4cccc(C5(C#N)CC5)c4Cl)ccc3C)nc2s1`, the “%Inh” value was determined as 27% in the assay with PIK3C2G; 0% with PIK3CA; 12% in the assay on PIK3CB; 14% in the assay with PIK3CD; 0% in the assay on PIK3CG; 0% with PIK4CB. Moreover, the “%Inh” value was 0% in the assay with PIKFYVE, 2% with PIM1, 4% with PIM2 and 0% in the assay on PIM3.
Turning to `CSc1cccc2c(-c3ccncn3)c(-c3ccc(F)cc3)nn12` [GW514786], the “%Inh” value with PIK3C2G, with PIK3CA, in the assay on PIK3CB, in the assay on PIK3CD, in the assay on PIK3CG and in the assay on PIK4CB was 0% in each case. Also, the “%Inh” value in the assay with PIKFYVE amounted to 19%; in the assay with PIM1, 0%; in the assay with PIM2 it was 0%; in the assay with PIM3, 15%.
On to `O=C(Nc1cccc(-c2nn3ncccc3c2-c2ccnc(Nc3ccccc3)n2)c1)c1c(F)cccc1F` [GSK198271], for which the “%Inh” value is 0% with PIK3C2G; 0% in the assay with PIK3CA; 0% in the assay on PIK3CB; 0% in the assay with PIK3CD; 0% with PIK3CG; 6% with PIK4CB. For the same molecule, the “%Inh” value in the assay on PIKFYVE stood at 0%; in the assay on PIM1, 16%; in the assay on PIM2, 0%; with PIM3 it was 5%.

(Values after article PMC5540273 (PLoS ONE, 2017).)
